High-throughput results as filed in PubChem.
Only some compounds are listed: those with a hit (about 0.69% of all), similar ones and a draw of the others.
Vif-APOBEC3F blk – Vif-A3F binding inhibition; HeLa A3F-eYFP + Vif (tagged APOBEC3F with the HIV-1 protein that degrades it), YFP fluorescence increase; Potency, µM (doses to about 46.1 µM), without a hit: at the highest dose activity, negative = active; 0.2% of 390,000 active; further: % of control where 0% means no effect; nearly all actives have a fitted effect of over 65% in size
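HeLa cells stably expressing Vif plus C-terminally eYFP-tagged A3F were seeded, incubated overnight at 37 deg C, dosed with compound, incubated overnight again at 37 deg C. Yellow fluorescence (Ex 488/Em 500-530) reported blocked Vif-mediated A3F-eYFP degradation.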
FUS suppressor – suppressors of FUS proteinopathy in yeast. 0.24% of 390,000 active. S. cerevisiae FUS-expressing, growth rescue, OD600, 24 h. Potency, µM (series often up to 76.6 µM), usual class: activators;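 further: plate controls were DMSO vehicle for no effect and reference control for full effect; nearly all actives have a fitted effect of over 55% in size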
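S. cerevisiae expressing FUS from galactose induction served as the toxicity model. Growth after 24hr at 30C, read as absorbance at 600 nm, indicates suppression of toxicity; compounds dosed at several concentrations.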
Glioma ERSR ind – ER stress response induction in glioma; U87-MG GRP78 promoter luciferase reporter, 16 h; Potency, µM, for the others: at the highest dose activation, hits mostly activators; 0.02% of 420,000 active; AID 602332; further: series mostly up to about 76 µM; % of control where 0% means no effect; nearly all actives have a fitted effect of over 35% in size
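Stably transfected U87-MG human glioma cells carrying a GRP78-based luminescent sensor were seeded at 1000 cells/well, pin-dosed with compounds and incubated 16 h. Luciferase reagent was then added, and end-point luminescence was read after 10 min at room temperature.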
PINK1 expr mod – modulators of PINK1 expression; AID 624263; PINK1 immunofluorescence, high-content cytometry, 24 h; Potency, µM (top dose mostly 76.6 µM), for inactives: top-dose activation (PINK1 increase), usual class: activators; 0.2% of 410,000 active; active means well fitted activation curve with a large enough effect; inconclusive means small, poorly fitted or top-dose-only effect; cell line not stated here; further: % of control where 0% means no effect; nearly all actives have a fitted effect of over 65% in size
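PINK1 protein, normally rapidly degraded, was detected by immunofluorescence after 24 hour compound treatment of a stable cell line. Titration data (5 concentrations) came from laser-scanning cytometry, with CCCP-treated wells as controls.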
Vif-A3G inh – inhibitors of Vif-APOBEC3G interaction | 0.076% of 410,000 active | Potency, µM (top dose mostly 46.1 µM), for inactives: at the highest dose activity, negative = active, actives largely listed as inhibitors | Q9HC16 | AID 602310 | HeLa A3G-eYFP + Vif (tagged APOBEC3G with the HIV-1 protein that degrades it), YFP fluorescence, overnight; further: on the % scale 0 is the no-effect control and ±100 the full control effect; nearly all actives have a fitted effect of over 60% in size
Target sequence (Q9HC16 whole entry, looked up): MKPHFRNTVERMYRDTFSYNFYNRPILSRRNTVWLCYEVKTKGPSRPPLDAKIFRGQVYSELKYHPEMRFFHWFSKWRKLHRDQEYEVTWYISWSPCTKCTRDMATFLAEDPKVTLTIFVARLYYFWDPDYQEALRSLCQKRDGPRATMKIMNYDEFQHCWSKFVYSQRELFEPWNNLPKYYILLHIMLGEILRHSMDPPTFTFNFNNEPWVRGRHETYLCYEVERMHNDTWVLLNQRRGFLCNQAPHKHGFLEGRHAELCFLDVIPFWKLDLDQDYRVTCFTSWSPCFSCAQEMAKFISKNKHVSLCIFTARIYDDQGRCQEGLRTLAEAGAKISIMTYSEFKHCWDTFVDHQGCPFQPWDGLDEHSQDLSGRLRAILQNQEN
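HeLa cells stably expressing Vif and C-terminally eYFP-tagged A3G, seeded overnight at 37 deg C, then exposed to compound by pintool overnight at 37 deg C. Rise in yellow fluorescence (Ex 488/Em 500-530, Acumen) marks blocked Vif-driven A3G degradation.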
Abeta yeast res – compounds reversing amyloid beta toxicity in yeast; yeast expressing A-beta42, growth rescue, OD600, 48 h; response scale: 0% DMSO, 100% iron-clioquinol control; Potency, µM (series often up to 46.1 µM), most hits filed as activators; 0.063% of 410,000 active; AID 1347071; further: nearly all actives have a fitted effect of over 55% in size
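Growth rescue measured by 600 nm absorbance after 48 h yeast culture at 30 C with compound. Values normalized between DMSO and an equimolar ferric chloride plus clioquinol control.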
Starred values were filed as active, the others as inactive; i = inactive; ? = inconclusive; . = no result shown; [ ] = remark or other dose. Unless noted, the call rests on the fitted dose curve; in most records, active means well fitted curve in the direction sought with a large enough effect; inconclusive means small, poorly fitted or top-dose-only effect, or another doubt; inactive means no such curve, though single readings can be large; an effect the other way counts as inactive or inconclusive. Potency means the concentration at half of the fitted maximal effect.

SMILES | Vif-APOBEC3F blk | FUS suppressor | Glioma ERSR ind | PINK1 expr mod | Vif-A3G inh | Abeta yeast res
Cc1c(N=N/C(C(=O)Nc2ccccc2)=C(/O)c2ccccc2)c(=O)n(-c2ccccc2)n1C | 10µM* | i | -2.8% | 2.3% | -3.4% | i
CCCCc1ccccc1NC(=S)NC1CCCC1 | ? | i | -5.9% | 14.8% | -8.0% | 7.08µM*
COC(=O)c1c(-c2cccnc2)csc1NC(=O)c1ccc2c(c1)OCO2 | 10µM* | i | 3.6% | ? | -20.2% | i
CC1CC(C)CN(CC(=O)c2c[nH]c3ccccc23)C1 (stereo not given) | 31.6µM* | i | -1.3% | 2.0% | ? | i
COc1cc(/C=C(\C#N)c2nc3ccccc3s2)ccc1OCC(=O)Nc1ccccc1 | ? | . | 11.3% | 2.6% | 10µM* | i
Oc1ccc(CNc2ccccc2F)c2cccnc12 | 0.0% | i | -0.8% | 28.2µM* | -9.0% | i
Cc1cc(/C([O-])=C(/C(=S)Nc2ccc(F)cc2)[n+]2ccccc2)c(C)n1-c1ccc(F)cc1 | -4.8% | ? | 1.5% | 5.3%[38.3 µM] | 3.8% | i
CCc1cc(/C=C/c2ccnc3ccccc23)ccc1N(C)C | . | . | 7.9% | 2.3% | ? | .
CC(CCc1ccc(O)cc1)N1CCOc2c(O)cc(-c3nc4ccccc4s3)cc2C1 (stereo not given) | . | . | -1.3% | 1.7% | . | .
O=C(c1cc(-c2ccccc2)on1)N1CCOc2ccc(CN3CCN(c4ccccn4)CC3)cc2C1 | . | . | -2.8% | -0.2% | . | .
CCn1nc(C)c(C(=O)Nc2cc(Oc3ccc(Cl)cc3)cc([N+](=O)[O-])c2)c1C | -1.1% | i | -4.5% | 10µM* | ? | i
Cc1ccc(N=Cc2ccc[nH]2)c(O)c1 | -11.0% | 35.5µM* | 0.5% | 1.7%[38.3 µM] | -9.7% | i
COc1cc(=O)n2c(c1C(=O)N(C)Cc1nccs1)CCN(Cc1cc3ccccc3s1)CC2 | . | . | -0.6% | 1.0% | . | .
O=C(Nc1ccc(N2CCOCC2)cc1)c1cccc2ccccc12 | -2.0% | i | 1.3% | 9.3% | 10µM* | i
CN(C)CCC(=O)N1C/C(=C/c2ccccc2)C(=O)/C(=C\c2ccccc2)C1 | -0.1% | . | -14.3% | -6.2% | ? | i
OC1(c2cccnc2)CCN(Cc2ccc3c(c2)CN(Cc2ccc4nsnc4c2)CCO3)CC1 | . | . | -4.8% | -1.3% | . | .
COc1ccc(OC)c(-c2ccc(O)c(CN3CCc4c([nH]c5ccccc45)C3)c2)c1 | . | . | -2.6% | -0.5% | . | .
COc1ccc(-n2c(C)cc(/C=C3\SC(=S)N(Cc4ccco4)C3=O)c2C)cc1 | ? | i | -0.5% | 2.6% | ? | i
CCN(C(=O)Cn1c(=O)n(-c2ccccc2)c(=O)c2ccc(C(=O)NCc3ccc4c(c3)OCO4)cc21)c1cccc(C)c1 | 0.1% | 35.5µM* | -2.6% | -0.1% | 1.0% | i
O=C(c1ccc2c(c1)N(Cc1ccc(Cl)cc1)C(=O)c1ccccc1S2(=O)=O)N1CCc2ccccc21 | -0.7% | 7.94µM* | -0.8% | 4.8% | -3.7% | i
COc1cc(=O)n2c(c1C(=O)N(C)Cc1nonc1C)CCN(C(=O)c1cc(C)ccc1C)CC2 | . | . | -5.2% | 0.5% | . | .
O=C(NCC1CCC2(CCN(Cc3cccn3-c3ccc(Cl)cn3)CC2)O1)c1ccccc1 (stereo not given) | . | . | -5.6% | 0.0% | . | .
Cc1cccc2c1NC1(CCCC1)CC2C (stereo not given) | -4.6% | i | -2.1% | 44.7µM* | 1.0% | i
O=C(NC(=S)Nc1cccc(Cl)c1N1CCCCC1)c1ccc2c(c1)OCCO2 | ? | . | -2.3% | 6.5% | -17.7% | i
Cc1cccc(C)c1NC(=O)Cn1c(=O)n(Cc2ccc(C(=O)NCc3ccco3)cc2)c(=O)c2sccc21 | . | ? | . | -1.1% | . | i
SMILES | Vif-APOBEC3F blk | FUS suppressor | Glioma ERSR ind | PINK1 expr mod | Vif-A3G inh | Abeta yeast res
N#Cc1ccc(C(C(=O)Nc2ccc3c(c2)OCCO3)n2c(=O)c(-c3ccco3)nc3ccccc32)cc1 (stereo not given) | . | 6.31µM* | . | . | . | i
O=C1S/C(=C\c2ccc(O)c([N+](=O)[O-])c2)C(=O)N1Cc1cccc([N+](=O)[O-])c1 | -2.5% | i | -2.9% | 39.8µM* | 0.5% | i
CCC1(C2CCN(C(=O)c3ccccc3Cl)CC2)NC(=O)N(CCc2scnc2C)C1=O (stereo not given) | . | . | -2.4% | 0.3% | . | .
S=c1[nH]nc(-c2ccc(Cl)cc2)n1-c1ccc(Cl)cc1 | 7.0% | i | -3.8% | 0.2% | 2.2% | 10µM*
O=C1CN(C(=O)c2ccc(S(=O)(=O)N3CCCCC3)cc2)C(c2ccc(F)cc2)c2cc(Br)ccc2N1 (stereo not given) | -3.3% | 17.8µM* | -3.7% | -1.9% | 0.6% | i
Cc1cc(/C=C2\SC(=S)N(C)C2=O)c(C)n1-c1ccccc1O | 11.2µM* | i | 1.0% | ? | ? | i
N#C/C(=C\c1ccc(-c2ccc(Cl)c(C(=O)O)c2)o1)c1nc2ccccc2[nH]1 | ? | i | -2.0% | 0.1% | ? | i
CCN1CCCC1CN(Cc1cc2cc(C)cc(C)c2[nH]c1=O)C(=O)Nc1ccccc1OC (stereo not given) | -5.6% | 31.6µM* | -0.9% | -1.8% | -9.8% | i
O=C1C(Cl)=C(NCCc2ccccc2)C(=O)c2ccccc21 | 8.91µM* | i | -14.8% | 0.8% | 12.6µM* | i
CC(C)(C)NC(=O)C12CC3CC(CC(Cl)(C3)C1)C2 | -8.9% | i | -4.3% | -1.9% | 1.1% | i
CCOC(=O)c1c(-c2ccc(OC)cc2)csc1/N=C/C1=C(O)CCCC1=O | 22.4µM* | ? | -13.2% | ? | 22.4µM* | i
CCOC(=O)/C(N=Nc1c(C)n(C)n(-c2ccccc2)c1=O)=C(/O)c1ccccc1 | 10.6% | i | -4.0% | 0.2% | 1.2% | i
CCN1CCCC1CN(Cc1cc2ccc(C)cc2[nH]c1=O)C(=S)Nc1ccc(OC)cc1OC (stereo not given) | 3.6% | i | 3.5% | -0.2% | 4.6% | i
Cc1ccc(NC(=O)Cn2c(O)c(N=NC(=O)c3ccncc3)c3ccccc32)cc1 | 3.98µM* | i | -5.1% | 7.4% | 0.5% | i
CNc1cc([N+](=O)[O-])ccc1N/C=C/C(=O)c1ccc2c(c1)OCO2 | ? | . | 1.9% | 14.1µM* | 1.8% | i
COCc1c(C(=O)N2CCN(C3CCCC3)CC2)cnn1-c1ncc2c(n1)-c1ccccc1CCC2 | . | . | -5.5% | 0.0% | . | .
CC1(C)CC(=Cc2ccccc2[N+](=O)[O-])C(=O)c2ccccc21 | -12.1% | i | -4.5% | 8.8% | 1.1% | i
